From PMC5540273 (PLoS ONE, 2017)

Test system: T1, GRK3
T1 construct: gene ADRBK2
Conditions: concentration: 1 μM, replicates: in singlicate; n = 1
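Note: KINOMEscan kinase panel screen.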

Row | Structure (SMILES) | %Inh [%]
1 | Fc1ccc(-c2ncn(CCCN3CCOCC3)c2-c2cccnc2)cc1 [SB-211743] | 7
2 | COc1cc2ncn(-c3cc(OCc4sccc4Cl)c(C(N)=O)s3)c2cc1OC [GSK448459] | 33
3 | Cl.Nc1ncnc2occ(-c3ccc(NC(=O)Nc4cc(C(F)(F)F)ccc4F)cc3)c12 [SB-707548] | 36
4 | NS(=O)(=O)CCc1cccc(Nc2nccc(-c3c(-c4cccc(NC(=O)c5c(F)cccc5F)c4)nn4ccccc34)n2)c1 [GSK336735] | 89
5 | O=C(NCCNc1ccnc(Nc2ccc(F)cc2)n1)c1cc2ccccc2s1 [GSK1379874] | 0
6 | CCc1ccnc(/C=C/c2n[nH]c3cc(Sc4ccccc4C(=O)NC)ccc23)c1 | 7
7 | CC(C)Oc1ccc2c(-c3ccnc(Nc4ccc(N5CCN(C)CC5)cc4)n3)cnn2n1 [GW696155] | 48
8 | Cc1nnc(-c2ccc3ncc(-c4ccc(S(C)=O)cc4)n3c2)o1 (stereo not shown) | 0
9 | O=C(NCCNc1ccnc(Nc2ccc(F)cc2)n1)Nc1ccccc1F [GSK1379880] | 23
10 | NS(=O)(=O)c1cccc(-c2ccc3ncc(N4CCOCC4)nc3c2)c1 [GSK1535721] | 30
11 | CN(C(=O)c1ccc(-c2cc(-c3c[nH]nc3-c3ccccn3)ccn2)cc1)C1CCOCC1 [GW810083] | 18
12 | O=C(Nc1cccc(-c2nn3ncccc3c2-c2ccnc(Nc3cccc(C(F)(F)F)c3)n2)c1)c1c(F)cccc1F [GSK299495] | 33
13 | Cc1c(Cn2c(C)nn3c(=O)cc(N4CCOC(C)C4)nc23)cccc1C(F)(F)F (stereo not shown) [GSK2344444] | 0
14 | NCC(NC(=O)c1cc(-c2cn[nH]c2)c(-c2ccnc3[nH]ccc23)s1)c1ccccc1.O=C(O)C(F)(F)F.O=C(O)C(F)(F)F (stereo not shown) [GSK1325775] | 76
15 | O=C(NCCCN1CCOCC1)c1cccc(Nc2nccc(Nc3ccc(Oc4ccccc4)cc3)n2)c1 [GW663929] | 20
16 | O=C1NC(=O)C(N2CCc3ccccc32)=C1c1cccc(Cl)c1 [SB-408010] | 0
17 | Fc1ccc(-c2ncn(CCCN3CCOCC3)c2-c2ccccn2)cc1 [SB-211742] | 0

Row | Structure (SMILES) | %Inh [%]
18 | N#Cc1ccc(-c2cc(-c3c[nH]nc3-c3ccccn3)ccn2)cc1 [GW693028] | 70
19 | [2H]C([2H])(c1cccc(C(F)(F)F)c1C)n1ccn2c(=O)nc(N3CCOCC3)cc12 [GSK2336394] | 20
20 | COc1ccc(COc2cc(-n3cnc4ccccc43)sc2C(N)=O)cc1 [GSK1024304] | 10
21 | O=c1cc(N2CCOCC2)nc2n(Cc3cccc(C(F)(F)F)c3)ccn12 [GSK2297543] | 0
22 | COC(=O)Nc1nc2cc(Oc3ccc(NC(=O)Nc4cc(F)ccc4F)cc3)ccc2[nH]1.Cl [GW701424] | 50
23 | CN1c2ccc(CNc3ccc(F)cc3)cc2-c2c(cnn2C)S1(=O)=O | 0
24 | Cc1ccc(NC(=O)c2ccnc(N3CCN(C)CC3)c2)cc1-c1ccc(C(=O)NCC2CC2)cc1 [GW775604] | 33
25 | COc1ccc(Nc2nccc(N3CCC(NC(=O)Nc4cccc(C(C)=O)c4)C3)n2)cc1 (stereo not shown) [GSK1379731] | 4
26 | Cn1cc(-c2ccc3c(c2)CCN3C(=O)Cc2ccccc2Cl)c2c(N)ncnc21 [GSK2608885] | 0
27 | COc1ccc(Nc2nccc(N3CCC(NC(=O)Nc4cc(C)ccc4C)C3)n2)cc1 (stereo not shown) [GSK1379741] | 0
28 | COc1cc2c(cc1OCCN1CCN(C)CC1)ncc1c3ccc(C#N)cc3[nH]c21 | 0
29 | CSc1ccc(-c2cc3ncnc(SCC(=O)O)c3s2)cc1 | 13
30 | Cc1cccc(Cn2ccn3c(=O)cc(N4CCOCC4)nc23)c1 [GSK2297542] | 16
31 | Nc1nc(-c2ccc3c(N)n[nH]c3c2)cc(N2CCCC2)n1 [GSK2227430] | 0
32 | Cc1cccc(-c2nc(Nc3ccc4ncsc4c3)c3ccccc3n2)n1 [GW867588] | 0
33 | CCn1cnc2c(N)ncnc21 [GW345098] | 0
34 | O=C(NOCC1CC1)c1ccc(F)c(F)c1Nc1ccc(I)cc1Cl | 0
